# Screening data from PubChem BioAssay.
# Sampled rows, rich in hits. Any-hit rate of the full collection: about 9%.
# HPGD block: blocks human HPGD enzyme activity; Potency, µM, without a hit: at the top dose activity change, negative = inhibition, usual class: inhibitors; purified HPGD, NADH fluorescence kinetic, PGE2 substrate; 150,000 compounds, 4.3% hits; active = well fitted inhibition curve with a large enough effect, not every such curve was filed as active; inconclusive = small, poorly fitted or top-dose-only effect, or another doubt; inactive = no such curve, though single readings can be large or run the other way; note: % is set by controls: 0 for no effect and ±100 for the full control effect
# Target sequence (P15428 whole entry, looked up): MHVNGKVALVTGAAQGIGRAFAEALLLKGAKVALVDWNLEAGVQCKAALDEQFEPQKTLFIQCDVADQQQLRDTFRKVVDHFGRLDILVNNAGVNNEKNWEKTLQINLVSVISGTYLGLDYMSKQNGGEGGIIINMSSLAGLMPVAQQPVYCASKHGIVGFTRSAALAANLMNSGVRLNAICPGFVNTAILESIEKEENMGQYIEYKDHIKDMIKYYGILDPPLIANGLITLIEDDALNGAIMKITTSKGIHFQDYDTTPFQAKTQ
#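 NADH formation kinetics: reaction with 30 uM PGE2 and 1 mM NAD+ (final), 20 nM enzyme, Tris-HCl pH 8 with Tween 20, after 15 min compound preincubation at room temperature. Fluorescence change, last versus first of five reads.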
# Lamin A splicing: LMNA splicing modulation | Potency, µM (series often up to 46.1 µM), for inactives: top-dose ratio change, negative = inhibition, usual class: inhibitors | 200,000 compounds, 0.01% hits | HeLa LMNA splicing GFP/RFP minigene ratio, 48 h | AID 1487; active = well fitted inhibition curve with a large enough effect in the signal ratio, with a control signal flat, not every such curve was filed as active; inconclusive = small, poorly fitted or top-dose-only effect, or effect the other way, or a change in a side signal; the % refers to the signal ratio; note: % is set by controls: 0 for no effect and ±100 for the full control effect
#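 S3 HeLa cells stably expressing lamin A-EGFP splicing minigene plus DsRed2, 600 cells/well, 48 h compound exposure at 37C. Laser-scanning cytometry; analysed as GFP (500-530 nm)/RFP (575-640 nm) total intensity ratio; 0.5% DMSO vehicle.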
# HTT ATP protect: Huntington cell model cytoprotection by ATP luminescence | 230,000 compounds, 0.14% hits | PC12 HTT-Q103 induced, cytoprotection, ATP luminescence, 40 h | Potency, µM (top dose mostly 56.4 µM), for inactives: cytoprotection (ATP increase), hits mostly activators; note: % of control where 0% means no effect; nearly all actives have a fitted effect of over 45% in size
#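 Readout: ATPlite luminescence (ATP level). Model: stable PC12, inducible Htt exon1 Q103-GFP. Inducer: tebufenozide, 100 nM final. Compounds: dose series. No G418 in medium.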
# HTT aggregate: reduces HttQ103-GFP aggregates in PC12 cells | PC12 HttQ103-GFP aggregates, Acumen cytometry, 40 h | Potency, µM (titrated, usually from 46.1 µM), for inactives: at the top dose activity change, negative = inhibition, hits mostly inhibitors | 220,000 compounds, 1.1% hits; note: % is set by controls: 0 for no effect and ±100 for the full control effect; nearly all actives have a fitted effect of over 60% in size
#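 PC12 cells with ecdysone-inducible HTT exon1 Q103-GFP, induced by 100 nM tebufenozide, given compounds in a concentration series. GFP aggregates (1–25 um, 6 SD above background) counted in lysates by laser-scanning cytometry, 488 nm excitation.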
# ALDH1A1 block: blocks purified human ALDH1A1 activity | P00352 | Purified ALDH1A1, NADH fluorescence, propionaldehyde substrate | Potency, µM (doses to about 75.3 µM), without a hit: at the top dose activity, negative = inhibition, hits mostly inhibitors | 220,000 compounds, 7.3% hits | AID 1030; active = well fitted inhibition curve with a large enough effect, not every such curve was filed as active; inconclusive = small, poorly fitted or top-dose-only effect, or another doubt; inactive = no such curve, though single readings can be large or run the other way;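 note: plate controls were no enzyme wells and a reference inhibitor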
# KinaseGlo FLuc: counter-screen: inhibitors of Kinase-Glo firefly luciferase. Q27757. Kinase-Glo luciferase, ATP luminescence, 8 min. Potency, µM (top dose mostly 38.3 µM), without a hit: at the top dose activity change, negative = inhibition, actives largely listed as inhibitors. 200,000 compounds, 0.28% hits. AID 1379; note: % is set by controls: 0 for no effect and ±100 for the full control effect; nearly all actives have a fitted effect of over 60% in size
#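 Luminescence was the read-out, taken after 8-minute incubation at ambient temperature. Luciferase turned over luciferin with 10 uM ATP in imidazole pH 7.2 buffer containing KCl, MgCl2, Tween 20 and BSA.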
# * hit, by the source's call; ? = inconclusive; · = no result shown; ! = not confirmed by another sample; [ ] = dose if it differs, or a comment. Unless noted, calls come from the whole dose curve; as a rule, active = well fitted curve in the direction sought with a large enough effect; inconclusive = small, poorly fitted or top-dose-only effect, or another doubt; inactive = no such curve, though single readings can be large; an effect the other way counts as inactive or inconclusive. Potency is the fitted concentration of half-maximal effect.
SMILES,HPGD block,Lamin A splicing,HTT ATP protect,HTT aggregate,ALDH1A1 block,KinaseGlo FLuc
CCOC(=O)CSc1nnc(CSc2nc3sc4c(c3c(=O)[nH]2)CCC4)n1-c1ccccc1,8.9µM*,22%,11%,-8%,8%,-1%
COCCn1c(SCC(=O)c2ccccc2)nc2c(c1=O)SCC2,·,8%[9.22 µM],-16%,-13%,?,-3%
COc1ccc2[nH]c(=O)c(CN(CC3CCCO3)C(=O)Nc3ccc(F)cc3)cc2c1 (configuration not stated),?,3%,5%[10 µM],11µM*,?,1%
CCCCC1(C)Nc2ccccc2-c2nc3ccccc3n21 (configuration not stated),?,16%,-11%,8%,?,-4%
Cc1cc(C)c2c(=O)n(CC(=O)Nc3ccc(Cl)cc3)sc2n1,·,·,-7%[10 µM],-31%[9.22 µM],·,·
COc1ccc(OCC#CCn2ccnc2)cc1,·,-8%[9.22 µM],-26%,-8%[9.22 µM],?,-1%
CN(C)c1nc(N)nc(CSc2ncc(Cl)cc2Cl)n1,8.9µM*,7%,-9%,6%,-9%,-3%
Cc1cc(C)nc(-n2ncc(C#N)c2N)n1,·,·,21%[10 µM],6%[9.22 µM],13%,·
C=CCn1c(SCC(=O)Nc2cc3oc4ccccc4c3cc2OC)nnc1-c1cnccn1,·,-1%,1%,-20%,28µM*,·
COc1ccc(N2CC(=O)N(c3ccc(OC)c(OC)c3)CC2=O)cc1OC,·,1%,-8%,16%,0%,·
O=S(=O)(NCC1CCN(S(=O)(=O)c2ccccc2)CC1)c1ccccc1,-2%,-6%,10%,-10%,1.6µM*,7%
O=C(Nc1c2n(c(=S)n(-c3ccccc3)c1=O)CCCCC2)c1ccccc1,·,-1%[46 µM],-15%,7%,2%,1%
CCN(C(=O)Cn1cnc2cc([N+](=O)[O-])ccc2c1=O)C1CCS(=O)(=O)C1 (configuration not stated),·,12%[46 µM],7%[10 µM],2%,7%,-1%
CCN(CC)CCN1C(=O)C(=O)/C(=C(/O)c2cccc(OC)c2)C1c1ccccn1 (configuration not stated),32µM*,14%,-29%,16%,?,-5%
O=C(C[n+]1ccccc1)c1ccc(-c2ccccc2)cc1,·,·,?,-11%,11%,·
O=C(c1cc2cc(C(F)(F)F)ccc2s1)N1CCOCC1,·,10%[46 µM],?,5%,2%,-1%
COc1ccccc1NC(=O)CSCc1ccc([N+](=O)[O-])cc1,·,33%[46 µM],-3%,19%,-10%,-1%
O=C(CCCC(=O)OCC(Cl)=C(Cl)Cl)Nc1ccccc1,25µM*,-5%,0%[10 µM],16%,-4%,1%
Cc1ccc(S(=O)(=O)n2nc(-c3ccc(Cl)cc3)nc2NCc2ccco2)cc1,-24%,-8%,1%,-28%,3.5µM*,2%
CC[n+]1ccc(C[n+]2ccccc2)c2ccccc21,?,16%,-10%[10 µM],-2%,19µM*,-1%
Cc1cccc(NC2=C(Cl)C(=O)OC2OC(C)C)c1 (configuration not stated),·,15%[46 µM],-17%,2%,-5%,1%
O=C(O)CCCc1nc2ccccc2s1,-8%,8%,18%,?,0%,1%
COCCn1c(=NC(C)=O)sc2cc([N+](=O)[O-])ccc21,-24%,7%,28%[10 µM],3%,-12%,-4%
COC(=O)c1cccc(Cn2c(Cl)c(/C=N/Nc3ccccc3C)sc2=O)c1,?,?,·,?,22µM*,-1%
Nc1nc2c(s1)COc1ccccc1-2,·,?,12%[10 µM],12%[9.22 µM],22µM*,-3%
SMILES,HPGD block,Lamin A splicing,HTT ATP protect,HTT aggregate,ALDH1A1 block,KinaseGlo FLuc
CNc1nc2ccccc2n(C)c1=O,·,·,-29%,1%,-14%,-4%
COc1ccc(CC(=O)Nc2cccc(-c3nnc(-c4cccc(C)c4)o3)c2)cc1OC,?,?,-28%[10 µM],11µM*,?,1%
COC(=O)CSc1nc2c(c(-c3ccc(O)cc3)c1C#N)CCCC2,·,7%[46 µM],-88%,7%[9.22 µM],?,-3%
CCCCN(CC)S(=O)(=O)c1ccc(C(=O)Nc2nnc(-c3ccccc3Cl)o2)cc1,-17%,?,-10%[10 µM],10µM*,17%,-4%
O=C1NCCCN1Cc1ccc(F)cc1,-14%,1%,-11%,0%,2%,0%
N#CC1=C(N)SC(N)=C(C#N)C1CCC1CCCCC1,16µM*,?,10%[10 µM],0.89µM*,14µM*,1%
Cc1nccn1-c1ccc(C=O)cc1,·,6%[46 µM],-16%[10 µM],-21%[9.22 µM],20µM*,0%
CCN(CC)c1ccc(NC(=O)c2cc(OC)cc(OC)c2)c(C)c1,-7%,?,-113%[0.074 µM],3.2µM*,-2%,-1%
O=C1S/C(=C/c2ccc(N3CCOCC3)o2)C(=O)N1Cc1c(F)cccc1Cl,-19%,6%,36%,?,0.13µM*,-4%
CCC(=O)NC(=S)NNC(=O)c1ccc(NC(=O)c2ccccc2)cc1,·,·,-15%,-6%,?,·
CC(C)OC(=O)C1C(=O)CC(C)(O)C(C(=O)OC(C)C)C1c1cccc(O)c1 (configuration not stated),-7%,-15%,13%[10 µM],-16%,-4%,-2%
Cn1cnc(S(=O)(=O)NCc2ccccc2)c1,-18%,?,·,17%,6%,18%
Fc1cccc(Cl)c1/C=N/Nc1ccccn1,·,-13%[46 µM],-5%[10 µM],7%,0%,-2%
CCOc1ccc(-c2cc(N)n(S(=O)(=O)c3ccc(OC)c(OC)c3)n2)cc1,-12%,-3%,-10%,-13%,?,-3%
Clc1nnc(NN=C2CCCC2)c2ccccc12,-14%,?,·,4%,2.8µM*,-4%
CCCNS(=O)(=O)c1ccc2nc(NC(=O)c3ccc(F)cc3)sc2c1,·,-7%[46 µM],·,·,·,·
CCCN1CCN(c2ncnc3c2nnn3Cc2ccccc2)CC1,25µM*,-15%,4%,-2%,10µM*,-4%
N#C/C(=C\c1cn(-c2ccccc2)nc1-c1cc2ccccc2o1)c1nc2ccccc2[nH]1,-18%,1%,-9%[10 µM],-16%,?,1%
